# Results published in PubChem BioAssay AID1851 (National Center for Advancing Translational Sciences (NCATS), 2009).
# “And” between values parts separate entries of the source, which are not always exact repeats. Equal entries are not always repeated. Among all 16,000 compounds or so, about 2,600 (16%) were called active. Roughly 20% stayed inconclusive and do not appear here. The call rests on the fitted dose curve; in most records, active means well fitted curve in the direction sought with a large enough effect; inconclusive means small, poorly fitted or top-dose-only effect, or effect the other way; inactive means no such curve, though single readings can be large or run the other way. These entries were drawn from the full list. Where a structure was tested more than once in an assay, its records may differ in their call.
# Target: Cytochrome P450 2D6 (Homo sapiens) (UniProt P10635)
# Experiment: Cytochrome panel assay with activity outcomes
# Conditions: recombinant CYP, pro-luciferin dealkylation, luminescence, p450-cyp2d6; series mostly up to 57.1 µM; activity, negative = inhibition: at the top concentration
# On the % scale 0 is the no-effect control and ±100 the full control effect.
# Chain of Cytochrome P450 2D6 (Homo sapiens) (P10635 whole entry, looked up): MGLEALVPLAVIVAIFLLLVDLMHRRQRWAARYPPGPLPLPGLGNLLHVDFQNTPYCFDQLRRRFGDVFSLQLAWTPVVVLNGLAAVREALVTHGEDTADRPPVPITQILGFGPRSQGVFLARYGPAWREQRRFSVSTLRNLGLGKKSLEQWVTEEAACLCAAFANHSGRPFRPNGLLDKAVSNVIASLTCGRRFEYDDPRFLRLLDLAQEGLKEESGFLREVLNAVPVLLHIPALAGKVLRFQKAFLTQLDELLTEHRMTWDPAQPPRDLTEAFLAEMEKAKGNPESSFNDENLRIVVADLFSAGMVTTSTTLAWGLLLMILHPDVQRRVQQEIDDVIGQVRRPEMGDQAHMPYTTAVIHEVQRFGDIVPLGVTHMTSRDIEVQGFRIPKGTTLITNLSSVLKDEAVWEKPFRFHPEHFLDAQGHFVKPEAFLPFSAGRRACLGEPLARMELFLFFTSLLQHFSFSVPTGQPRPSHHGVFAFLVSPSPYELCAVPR
Compound,"activity, negative = inhibition",AC50
CCCCNC(=O)Cc1coc2ccc3ccccc3c12,,10000 nM (active)
CCSC(N)=Nc1ccc(C(F)(F)F)cc1,-20.9% (inactive),
Cn1c(=O)c2[nH]c(C3CCCC3)nc2n(C)c1=O,,inactive
COC(=O)c1sccc1NC(=O)CSc1ccccc1NS(=O)(=O)c1ccc(Cl)cc1,-0.426% (inactive),
Nc1nc2c(c(=O)[nH]1)N[C@H](CCNc1ccc(C(=O)O)cc1)CN2,1.76% [at 11.4 µM] (inactive),
COc1ccc(C2/C(=C(/O)c3ccccc3)C(=O)C(=O)N2c2ccccn2)c(OC)c1 (stereo not given),1.83% (inactive),
Nc1nonc1-n1nncc1-c1ccccc1,,inactive
COc1ccccc1Cn1c(=S)[nH]c2cc(C(=O)N3CCN(C)CC3)ccc2c1=O,2.19% (inactive),
COc1ccc(-c2nc3cnc(Oc4cccc(Cl)c4)nc3n(C[C@H]3CCCO3)c2=O)cc1,,inactive
CC(Sc1nc(-c2ccccc2)cc(C(F)(F)F)n1)C(=O)N1CCCCC1 (stereo not given),-29.9% (inactive),
N[C@@H](Cc1cc(-c2ccc(Cl)cc2Cl)cc(CP(=O)(O)O)c1O)C(=O)O,-17.1% (inactive),
Cn1c(=O)c(-c2cccs2)nc2cncnc21,-5.04% (inactive),
O=C(COC(=O)c1cccnc1Nc1cccc(C(F)(F)F)c1)NCc1ccc2c(c1)OCO2,,1120 nM (active)
COC(=O)N1CCC2(CC1)CCN(c1ncccn1)CC2,12.2% (inactive),
CC1CCC(=NNC(=O)Cc2ccccc2)CC1 (stereo not given),-22% (inactive),
O=S(=O)(O)c1ccc(N=Nc2ccc3c(S(=O)(=O)O)cccc3c2O)c2ccccc12,-18.7% [at 11.4 µM] (inactive),
Cc1ccccc1/C=C\C1=NCCN1,,25100 nM (active)
COc1cc(C=O)ccc1OCCCOc1ccccc1C(=O)O,14.2% (inactive),
NC(=O)CN1CCN(c2nc(-c3ccc(F)cc3)cs2)CC1,-6.06% (inactive),
CC(=O)N[C@H](c1ccccc1)[C@@]1(C)C[C@@H]1[C@@H](C)C(=O)Nc1ccc2ccccc2c1,,2000 nM (active)
O=C(NCCc1ccccc1)N1c2ccccc2Sc2ccccc21,,20000 nM (active)
COC(=O)C(C)Sc1nc2c(cnn2-c2ccc(C)cc2)c(=O)[nH]1 (stereo not given),7.04% (inactive),
CCOC(=O)C1=C(CSc2nc3ccccc3s2)NC(=O)NC1c1cc(C)ccc1C (stereo not given),-7.88% (inactive),
CC(=O)NC1(c2cccc(F)c2)CCN(CC(=O)NC2CCCCC2)CC1,-8.39% (inactive),
O=C(Cc1ccc(S(=O)(=O)N2CCOCC2)s1)Nc1nc2c(s1)CCCC2,-28.9% (inactive),

Compound,"activity, negative = inhibition",AC50
COc1ccc(CCN(C)CCC(=O)Nc2c(C)cc(C)cc2C)cc1OC,-65.7% (inactive),
Cc1cc2cc3c(C)cc(=O)oc3c(C)c2o1,2.76% [at 25.6 µM] (inactive),
Cc1cccc(N/C(=N\S(=O)(=O)c2ccccc2)C(F)(F)F)c1,4.65% (inactive),
Cc1noc(C)c1-c1cc(Nc2ccccc2)ncn1,-1.67% (inactive),
CCc1ccccc1NC(=O)c1nnn(CC(=O)Nc2ccccc2C)c1N,-18.4% (inactive),
Cc1cccc(CS(=O)(=O)Cc2ccc(C(=O)NCc3ccco3)o2)c1,9.08% (inactive),
Cc1c(NC(=O)CN2CCN(c3ccccc3)CC2)c(=O)n(-c2ccccc2)n1C,2.48% (inactive),
Nc1ccn([C@@H]2CC[C@H](CO)O2)c(=O)n1,0.962% [at 25.6 µM] (inactive),
CC[C@](N)(CCC(=O)O)C(=O)O,-1.06% (inactive),
O=C(c1ccc2nc3ccc(Cl)cc3c(=O)n2c1)N1CCOCC1,-14.8% (inactive),
CC[N+](C)(CC)CCN1C(=O)c2ccccc2S1(=O)=O,-3.94% [at 11.4 µM] (inactive),
Cc1ccc(C)c(/C(O)=C2/C(=O)C(=O)N(CCN3CCOCC3)C2c2ccco2)c1 (stereo not given),19.6% (inactive),
FC(F)(F)c1nc(-c2ccncc2)ncc1-c1nnnn1-c1ccccc1,-16.8% (inactive),
CN1CCC2(CC1)CCN(S(=O)(=O)c1ccccc1)CC2,2.59% (inactive),
O=C(O)[C@H]([C@H]1NCCS1)N1Cc2ccccc2C1,5.75% [at 11.4 µM] (inactive),
NC(=O)Nn1c(CCC(=O)O)ccc1-c1ccc(F)cc1,-2.11% (inactive),
COc1ccc(NC(=O)CSC2=NC(=O)CC(C)=N2)cc1,-4.11% (inactive),
COCCn1c(=O)c(C)nc2cnc(N(C)C)nc21,4.47% (inactive),
Clc1ccc(CSCCc2ccncc2)cc1Cl,,316 nM (active)
CC(=O)N1CCC[C@@]2(CCN(c3ccncc3)C2)C1,-5.51% (inactive),
CO[C@H]1COC(=O)C/C=C\[C@@H](C)[C@H](OC)COC(=O)CCC[C@@H]1C,17.9% [at 11.4 µM] (inactive),
O=C(COc1ccc(Br)cc1)N1CCC(c2ccccc2)C1 (stereo not given),,17800 nM (active)
CCCCN=C1N/C(=C\c2ccco2)C(=O)N1c1ccccc1,-29.6% (inactive),
O=C(NCc1nc2ccccc2[nH]1)[C@H]1C[C@@H]1[C@H](NP(=O)(c1ccccc1)c1ccccc1)c1ccccc1,-9.56% (inactive),
Cn1c(=O)c(-c2ccc(F)cc2)nc2cncnc21,-4.46% (inactive),

Compound,"activity, negative = inhibition",AC50
Cc1[nH]nc(Nc2ccccc2)c1[N+](=O)[O-],,10000 nM (active)
CN1CCN(c2ncc3nc(-c4cc(F)cc(F)c4)c(=O)n(C)c3n2)CC1,3.01% (inactive),
CCN(CC)C(=O)CCNS(=O)(=O)c1ccc(C)cc1,,inactive
CN(CCCNC(=O)c1ccc(/C=N/O)nc1)CCCN(C)Cc1ccccc1,,2820 nM (active)
CC(CP(=O)(O)O)NC(=O)Cc1ccccc1 (stereo not given),13.9% (inactive),
N=C(N)SCCc1cnc[nH]1,,25.1 µM (active) and 6.31 µM (active)
CCOC(=O)CC(NC(=O)c1ccco1)c1ccc(OC)cc1 (stereo not given),-7.1% (inactive),
Cc1cc(C)cc(C(=O)N(C)[C@H](Cc2ccc(-c3ccccc3)cc2)C(=O)N[C@@H](Cc2c[nH]c3ccccc23)C(=O)O)c1,-5.77% (inactive),
C[C@H]1[C@H](C)OC(=O)C[C@H](O)C[C@H](O)C[C@H](O)CC[C@H](O)[C@H](O)CC(=O)C[C@H](O)[C@H](C(=O)O)[C@H](O)C[C@H](O[C@@H]2O[C@@H](C)[C@H](O)[C@@H](N)[C@@H]2O)C=CC=CC=CC=CCCC=CC=C[C@@](C)(O)[C@H]1O,-1.84% [at 11.4 µM] (inactive),
CCCC[C@H]1C(=O)N(c2ccccc2)N(c2ccc(O)cc2)C1=O,-4.48% [at 25.6 µM] (inactive),
CCOC(=O)n1ccn(C)c1=S,0.903% [at 25.6 µM] (inactive),
COc1ccc(C(=O)Nc2ccc(Cl)cc2C(=O)NCCN2CCOCC2)cc1,,1260 nM (active)
O=S(=O)(N/N=C\c1cn(-c2ccccc2)nc1-c1ccccc1)c1ccccc1,,112 nM (active)
CCN(CC)c1ccc(NC(=O)CN2CCN(c3ccccc3F)CC2)cc1,-23.1% (inactive),
CCn1c(-c2ccc3ncccc3c2)n[nH]c1=S,-1.86% (inactive),
Nc1cc(S(=O)(=O)O)cc2ccc(S(=O)(=O)O)cc12,-8.48% [at 11.4 µM] (inactive),
Cc1ccc(OCC(=O)Nc2ccc(S(=O)(=O)Nc3onc(C)c3C)cc2)cc1,-9.39% (inactive),
COc1ccc(-n2c3c(c(=O)[nH]c2=O)C(C(F)(F)F)(C(F)(F)F)N=C(CC(C)C)N3)cc1,12.1% (inactive),
O=C(Oc1ccccc1)N1CCC2(CC1)CN(c1ncccn1)C2,-6.97% (inactive),
COc1ccccc1CN1CCCC2(CCN(C(=O)c3cccn3C)CC2)C1,,3160 nM (active)
CC(C)C(NC(=O)C12CC3CC(CC(C3)C1)C2)C(=O)NC1=NCCS1 (stereo not given),-10.7% (inactive),
C/C(CCC(=O)OC[C@@H]1O[C@H](C#Cc2ccccc2)C=C[C@@H]1Oc1ccc(C)cc1)=N/OC[C@@H](O)[C@H]1O[C@H]2OC(C)(C)O[C@H]2[C@@H]1O,14.6% [at 11.4 µM] (inactive),
COc1cccc(CNC(=O)CCNC(=O)Cn2ccc3ccccc3c2=O)c1,-19.9% (inactive),
Cc1c(C(=O)O)nc(/C=C\C(=O)O)[nH]c1=O,6.81% [at 11.4 µM] (inactive),
COc1ccc(Cl)cc1C(=O)Nn1cnc2ccccc2c1=O,-16.6% (inactive),

Compound,"activity, negative = inhibition",AC50
COc1ccccc1CNc1ncncc1-c1ccccc1C(F)(F)F,,2000 nM (active)
O=C(O)C[C@H](Cc1ccccc1)C(=O)O,6.15% [at 11.4 µM] (inactive),
COC(=O)[C@@]1(Cc2ccc(OC)cc2)[C@H]2c3cc(C(=O)N4CCCC4)n(CCCNc4ncc(C(F)(F)F)cc4Cl)c3C[C@H]2CN1C(=O)c1ccccc1,-12.2% (inactive),
CN(C)CC(C)(C)CN1c2ccccc2Sc2ccccc21,,200 nM (active)
O=C(Nc1ccnc(-c2cccnc2)n1)c1cccc(Cl)c1Cl,,2240 nM (active)
Cc1c2c(nc3ccccc13)-c1cccc(=O)n1C2,,inactive
CCNCc1cc(OCC)c(OCC(=O)NCCc2ccccc2)cc1Cl,,12600 nM (active)
C#CCN(C)CCCOc1ccc(Cl)cc1Cl,,2 µM (active) and 398 nM (active)
CCCCCCCCCCCCCCCC(=O)NC(C)C,0.58% (inactive),
COc1cccc(/C=N/n2nnc3c(cnn3-c3ccccc3)c2=O)c1,11% (inactive),
NCC(=O)Nc1ccc(Cl)cc1C(=O)c1ccc[nH]1,3.55% [at 11.4 µM] (inactive),
CN1CCN(c2ncc3nc(-c4cc(F)cc(F)c4)c(=O)n(Cc4cccs4)c3n2)CC1,-0.882% (inactive),
CCCNC(=O)CC(NS(=O)(=O)c1ccc(Cl)cc1)c1ccco1 (stereo not given),,1410 nM (active)
O=C(CC(NS(=O)(=O)c1ccc(Cl)cc1)c1ccco1)NCc1ccco1 (stereo not given),,5620 nM (active)
O=C(Nc1ccccc1)N1CCC2(CC1)CCN(C(=O)c1ccco1)CC2,-6.85% (inactive),
COCCn1c(=O)c(-c2ccc(F)cc2)nc2cnc(Oc3ccccc3)nc21,-2.23% (inactive),
O=C(O)CNCCc1ccccc1,3.94% [at 11.4 µM] (inactive),
C=CCNC(=O)c1ccc(Cn2c(=S)[nH]c3cc4c(cc3c2=O)OCO4)cc1,8.13% (inactive),
Cc1ccc(OC(=O)N2CCOCC2)cc1,6.26% (inactive),
O=C(Nc1ccccn1)c1ccco1,-1.58% (inactive),
CCN=C(Nc1ccc(Cl)cc1)c1cccnc1,-28.9% (inactive),
COC(=O)\C(C(C)=O)=C(/C=C/C=C/C=C/N(C)C)N(C)C,-21.3% (inactive),
O=C(CSc1nnc(CNc2ccc(F)cc2)o1)OC1CCCCC1,-30.4% (inactive),
Oc1ccc([C@@H]2CNCCc3c2cc(O)c(O)c3Cl)cc1,,inactive and 3.16 µM (active)
C/C(=C/C(=O)NCc1ccccc1)C(=O)O,-22.1% (inactive),
